A number with no mark means an inactive call. Inconclusive results are not listed. Entries that show only a call come without a potency. Calls of active or inactive are those of the source. Calls come from the whole dose curve; as a rule, active = well fitted curve in the direction sought with a large enough effect; inconclusive = small, poorly fitted or top-dose-only effect, or another doubt; inactive = no such curve, though single readings can be large; an effect the other way counts as inactive or inconclusive.
Key:
[1] = tested on: Zika virus NS2B-NS3 protease (linked construct); assay: Primary screen NINDS Rhodamine qHTS for Zika virus inhibitors (AID 1347160); note: nearly all actives have a fitted effect of over 55% in size
Procedure, shortened: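 Purified NS2B-NS3 protease with the NS2B hydrophilic domain joined by a flexible linker (25 nM) in 10 mM Tris-HCl pH 8.0, 0.01% Tween 20, preincubated 15 min at RT with compound; Rhodamine110 peptide substrate 1.5 µM; fluorescence change over 15 min; 4-parameter Hill fit.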

[2] = target: Glutathione peroxidase 1 (Homo sapiens) (UniProt P07203); assay: Primary qHTS Assay for Inhibitors of Recombinant Selenoprotein Glutathione Peroxidase 1 (GPX1) (AID 1845191); note: nearly all actives have a fitted effect of over 65% in size
Procedure, shortened: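 Recombinant GPX1 (10 nM final) was preincubated with compound for 30 min at room temperature, then reacted with 1 mM GSH, 0.5 mM CHP, 0.5 mM NADPH and 100 nM glutathione reductase; NADPH fluorescence (340/450 nm) was read at 0 and 15 min.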

[3] = target: Phospholipid hydroperoxide glutathione peroxidase GPX4 (Homo sapiens) (UniProt P36969); assay: Primary qHTS Assay for Inhibitors of Recombinant Selenoprotein Glutathione Peroxidase 4 (GPX4) (AID 1845192); note: nearly all actives have a fitted effect of over 65% in size
Procedure, shortened: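 GR-coupled readout: 100 nM GR, 1 mM GSH, 0.5 mM NADPH; NADPH fluorescence (ex 340/em 450 nm) read at t=0 and after 15 min RT. GPX4 200 nM, preincubated 30 min with compound; substrate 0.5 mM CHP.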

[4] = target: Luciferin 4-monooxygenase (Photinus pyralis) (UniProt P08659); assay: Primary firefly luciferase (FLuc) qHTS assay for identification of artifact compounds. (AID 1845220); conditions: outcome: dose series up to 54.1 µM unless noted; note: nearly all actives have a fitted effect of over 60% in size
Procedure, shortened: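 In this counter-screen for luciferase artifacts, test compounds met substrate (10 uM each luciferin and ATP) before 10 nM enzyme started the reaction. Light output was measured 5 min later.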

[5] = tested on: Nanoluciferase (engineered Oplophorus gracilirostris luciferase); assay: Primary Nanoluciferase (NLuc) qHTS assay for identification of artifact compounds. (AID 1845222);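 note: NLuc secreted into diluted conditioned medium of S16 cells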
Procedure, shortened: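 Using secreted nanoluciferase in S16 culture medium (0.22 um filtered, 1:55 dilution), compounds were preincubated 15 min at RT. Signal was generated with Nano-Glo reagent (1:100) over 5 min.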

[6] = Primary redox qHTS assay for identification of artifact compounds. (AID 1845223); note: potency is the fitted concentration of half-maximal effect
Procedure, shortened: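 Amplex Red (25 uM) and HRP (250 mU/mL) in HBSS, with compounds for 15 min, then 250 uM DTT for 30 min, room temperature, dark. Fluorescence 525/598 nm read; normalized to DMSO and 10 uM DA3003; Hill fit.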

NIH3T3 = assay: Cytotoxic Profiling of Annotated Libraries Using Quantitative High-Throughput Screening (AID 1296008); conditions: Five cell lines viability, CellTiter-Glo ATP luminescence, 48-72 h; max response: hits give low values; note: nearly all actives have a fitted effect of over 60% in size; note: potency is the fitted concentration of half-maximal effect
Procedure, shortened: (§1)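 Compounds were pin-transferred onto cells and incubated 48 or 72 hr at 37 degree Celsius, 95% humidity. CellTiter-Glo was added, plates sat 10 min at room temperature, then ATP-coupled luminescence was imaged as the viability read-out.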

C33A = assay: Primary qHTS to identify gynecologic anti-cancer compounds using libraries of approved drugs and bioactive compounds (AID 1345084); conditions: Gynecologic cancer cell panel viability, ATPlite luminescence, 48 h; series mostly up to 57.5 µM; note: nearly all actives have a fitted effect of over 55% in size; note: potency is the fitted concentration of half-maximal effect
Procedure, shortened: (§2)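 Cells, 1,000 per well, plated 16 h, then exposed 48 h at 37 C to compounds. Viability by ATPlite luminescence after 15 min at room temperature.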

CASKI = assay: as above; conditions: Gynecologic cancer cell panel viability, ATPlite luminescence, 48 h; series mostly up to 57.5 µM
Procedure, shortened: as §2

Es-2 = assay: as above; conditions: Gynecologic cancer cell panel viability, ATPlite luminescence, 48 h; series mostly up to 57.5 µM
Procedure, shortened: as §2

Hek293T = assay: as above; conditions: Gynecologic cancer cell panel viability, ATPlite luminescence, 48 h, control line for the selectivity index; series mostly up to 57.5 µM
Procedure, shortened: as §2

Tov-21-G = assay: as above; conditions: Gynecologic cancer cell panel viability, ATPlite luminescence, 48 h; series mostly up to 57.5 µM
Procedure, shortened: as §2

Tov112D = assay: as above; conditions: Gynecologic cancer cell panel viability, ATPlite luminescence, 48 h; series mostly up to 57.5 µM
Procedure, shortened: as §2

[7] = tested on: Zika virus NS2B-NS3 protease (unlinked complex); assay: Primary screen GU Rhodamine qHTS for Zika virus inhibitors: Unlinked NS2B-NS3 protease assay (AID 1347159); note: nearly all actives have a fitted effect of over 60% in size
Procedure, shortened: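 Noncovalent NS2B hydrophilic domain/NS3 protease complex (25 nM final) in 10 mM Tris-HCl pH 8.0, 0.01% Tween 20, preincubated 15 min with compounds (up to 114 microM), then 1.5 microM Rhodamine110 substrate. Fluorescence change over 15 min fitted to 4-parameter Hill.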

[8] = target: Calcium and integrin-binding protein 1 (Homo sapiens) (UniProt Q99828); assay: Primary qHTS for Identification of Calcium Integrin Binding Protein 1 (CIB1) Competitor (AID 1508620);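 note: GST tagged CIB1 binding a fluorescein labelled alphaIIb integrin peptide tracer; top concentration of the series differs between compounds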
Procedure, shortened: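 Fluorescence polarization competition: CIB1-GST (1 uM final) preincubated with compound 15 min at room temperature, then FITC-labeled alphaIIb peptide (100 nM final) added for another 15 min. Polarization read at Ex 480/Em 540.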

JEG-3 = assay: Primary qHTS to identify gynecologic anti-cancer compounds using libraries of approved drugs and bioactive compounds (AID 1345084); conditions: Gynecologic cancer cell panel viability, ATPlite luminescence, 48 h; series mostly up to 57.5 µM; note: nearly all actives have a fitted effect of over 55% in size; note: potency is the fitted concentration of half-maximal effect
Procedure, shortened: as §2

[9] = Primary fluorescence-based thiol-reactive (MSTI) qHTS assay for identification of artifact compounds. (AID 1845221);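 note: thiol-reactive compounds lower the probe fluorescence signal; nearly all actives have a fitted effect of over 65% in size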
Procedure, shortened: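 MSTI probe at 4 uM final in 2% DMSO/PBS pH 7.4; compounds, 1 h at room temperature in dark. Fluorescence Ex/Em 525/598 nm, normalised to Acetyl-MSTI and MSTI, fitted to 4-parameter Hill.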

HaCat = assay: Cytotoxic Profiling of Annotated Libraries Using Quantitative High-Throughput Screening (AID 1296008); conditions: Five cell lines viability, CellTiter-Glo ATP luminescence, 48-72 h; max response: hits give low values; note: nearly all actives have a fitted effect of over 60% in size; note: potency is the fitted concentration of half-maximal effect
Procedure, shortened: as §1

OV90 = assay: Primary qHTS to identify gynecologic anti-cancer compounds using libraries of approved drugs and bioactive compounds (AID 1345084); conditions: Gynecologic cancer cell panel viability, ATPlite luminescence, 48 h; series mostly up to 57.5 µM; note: nearly all actives have a fitted effect of over 55% in size; note: potency is the fitted concentration of half-maximal effect
Procedure, shortened: as §2

PA-1 = assay: as above; conditions: Gynecologic cancer cell panel viability, ATPlite luminescence, 48 h; series mostly up to 57.5 µM
Procedure, shortened: as §2

Phospholipid hydroperoxide glutathione peroxidase GPX4 (Homo sapiens), sequence (P36969 whole entry, looked up): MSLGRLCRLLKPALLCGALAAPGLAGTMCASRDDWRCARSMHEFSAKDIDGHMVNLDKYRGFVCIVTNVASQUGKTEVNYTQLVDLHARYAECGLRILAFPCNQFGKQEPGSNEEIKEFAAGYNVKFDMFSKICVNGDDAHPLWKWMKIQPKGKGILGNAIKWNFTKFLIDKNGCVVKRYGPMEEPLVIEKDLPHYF
Calcium and integrin-binding protein 1 (Homo sapiens), sequence (Q99828 whole entry, looked up): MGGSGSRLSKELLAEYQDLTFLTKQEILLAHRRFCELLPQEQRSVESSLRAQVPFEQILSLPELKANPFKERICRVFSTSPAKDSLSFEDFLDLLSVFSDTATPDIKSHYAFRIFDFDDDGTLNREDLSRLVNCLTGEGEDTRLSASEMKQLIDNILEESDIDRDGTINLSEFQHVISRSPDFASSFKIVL
Glutathione peroxidase 1 (Homo sapiens), sequence (P07203 whole entry, looked up): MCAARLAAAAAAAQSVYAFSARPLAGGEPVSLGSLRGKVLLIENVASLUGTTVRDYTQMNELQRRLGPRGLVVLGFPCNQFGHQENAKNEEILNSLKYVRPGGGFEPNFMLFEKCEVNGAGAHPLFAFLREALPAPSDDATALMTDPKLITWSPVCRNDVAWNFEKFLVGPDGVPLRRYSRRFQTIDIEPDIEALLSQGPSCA

## C[C@@H]1O[C@@H](OC2CCC3(C=O)C(CCC4C3CCC3(C)C(C5=CC(=O)OC5)C(O)CC43O)C2)[C@H](O)[C@H](O)[C@H]1O[C@@H]1O[C@H](CO)[C@@H](O)[C@H](O)[C@H]1O (stereo partly specified)
[1]
  Potency: inactive
[2]
  Potency: inactive
[3]
  Potency: inactive
[4]
  outcome: inactive [at 25.7 µM]
[5]
  Potency: inactive
[6]
  Potency: inactive
NIH3T3
  max response: 4.35%
C33A
  Potency: 5.62 µM (active)
CASKI
  Potency: inactive
Es-2
  Potency: 6.31 µM (active)
Hek293T
  Potency: 10 µM (active)
Tov-21-G
  Potency: 3.98 µM (active)
Tov112D
  Potency: 3.16 µM (active)

## CC[C@H](O)[C@@H](C)[C@H]1O[C@@H]1C[C@H](C)/C=C/C=C(\C)[C@H]1OC(=O)C[C@H](O)CC[C@@](C)(O)[C@@H](OC(C)=O)/C=C/[C@@H]1C
[7]
  Potency: inactive
[1]
  Potency: inactive
[8]
  Potency: inactive
[2]
  Potency: inactive
[3]
  Potency: inactive
[4]
  outcome: inactive
[5]
  Potency: inactive
[6]
  Potency: inactive
NIH3T3
  Potency: 11.6 nM (active)
JEG-3
  Potency: inactive

## O=C(N1CCCCC1Cc1ccccc1)n1cc(-c2ccc(-c3ccccc3)cc2)nn1 (stereo unspecified)
[7]
  Potency: inactive
[1]
  Potency: inactive
[2]
  Potency: inactive
[3]
  Potency: inactive
[4]
  outcome: inactive
[9]
  Potency: inactive
[6]
  Potency: inactive
HaCat
  outcome: inactive
NIH3T3
  outcome: inactive
C33A
  Potency: inactive
CASKI
  Potency: inactive
Es-2
  Potency: inactive
Hek293T
  Potency: inactive
JEG-3
  Potency: inactive
OV90
  Potency: inactive
PA-1
  Potency: inactive
Tov-21-G
  Potency: inactive
Tov112D
  Potency: inactive

## C=C1C2(C)CC3C(C)(O)C4=CC(=O)OC(C)(C)C4=CCC3(C)C13C(=O)OC(C)C3(O)C2=O (stereo unspecified)
[7]
  Potency: inactive
[1]
  Potency: inactive
[3]
  Potency: inactive
[4]
  outcome: inactive
[5]
  Potency: inactive
[6]
  Potency: 733 nM (active)
NIH3T3
  max response: -1.67%
C33A
  Potency: inactive
CASKI
  Potency: inactive
Es-2
  Potency: inactive
Hek293T
  Potency: inactive
JEG-3
  Potency: inactive
OV90
  Potency: inactive
PA-1
  Potency: inactive
Tov-21-G
  Potency: inactive
Tov112D
  Potency: inactive

## Cc1ccc2c(c1)[C@H]1CN(C)CC[C@H]1N2C(=O)CSc1nnnn1-c1ccc(Cl)cc1
[7]
  Potency: inactive
[8]
  Potency: inactive
[2]
  Potency: inactive
[3]
  Potency: inactive
[4]
  outcome: inactive
[9]
  Potency: inactive
[5]
  Potency: inactive
[6]
  Potency: inactive
HaCat
  outcome: inactive
NIH3T3
  outcome: inactive
C33A
  Potency: inactive
CASKI
  Potency: inactive
Es-2
  Potency: inactive
Hek293T
  Potency: inactive
JEG-3
  Potency: inactive
OV90
  Potency: inactive
PA-1
  Potency: inactive
Tov-21-G
  Potency: inactive
Tov112D
  Potency: inactive

## CN(Cc1cccc(-c2ccncc2)c1)C(=O)Oc1ccc(-c2ccc(C(N)=O)cc2)cc1
[7]
  Potency: inactive
[1]
  Potency: inactive
[3]
  Potency: inactive
[4]
  outcome: inactive
[9]
  Potency: inactive
[6]
  Potency: inactive
HaCat
  outcome: inactive
NIH3T3
  max response: 2.66%
C33A
  Potency: inactive
CASKI
  Potency: inactive
Es-2
  Potency: inactive
Hek293T
  Potency: inactive
JEG-3
  Potency: inactive
OV90
  Potency: inactive
PA-1
  Potency: inactive
Tov-21-G
  Potency: inactive
Tov112D
  Potency: inactive

## CN=C(NS(=O)(=O)c1ccc(Cl)cc1)N1C[C@H](c2ccccc2)C(c2ccc(Cl)cc2)=N1
[7]
  Potency: inactive
[1]
  Potency: inactive
[8]
  Potency: inactive
[4]
  outcome: inactive
[9]
  Potency: inactive
[5]
  Potency: inactive
[6]
  Potency: inactive
HaCat
  max response: -7.89%
NIH3T3
  max response: 4.13%
C33A
  Potency: inactive
CASKI
  Potency: inactive
Es-2
  Potency: inactive
Hek293T
  Potency: inactive
JEG-3
  Potency: inactive
OV90
  Potency: inactive
PA-1
  Potency: inactive
Tov-21-G
  Potency: inactive
Tov112D
  Potency: inactive
